Our source for the growth inhibition values is PubChem BioAssay (NCI).

About 79,000 compounds went through this panel and 15% of them were active in at least one assay; those are over-represented in the sample as a whole. A number with no mark means an inactive call. Activity calls are given as the source filed them. No stated cut-off is given here; in the data, active means growth inhibition above about 70%; inactive means the rest.

A short description of assay [1]: NCI Yeast Anticancer Drug Screen. Data for the rad50 strain (AID 155).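 Further: 0% = growth of vehicle-only cultures of the same strain.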 The settings on record: S. cerevisiae rad50 strain growth inhibition; at 50.0 µM; stronger effect = higher value. Summed up: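 Readout: growth inhibition relative to vehicle-treated cultures. Compound exposure was carried out in a genetically defined yeast strain deficient in DNA damage repair.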
The nature of assay [2]: NCI Yeast Anticancer Drug Screen. Data for the mec2-1 strain (AID 157). The conditions noted are these: S. cerevisiae mec2-1 strain, at 50.0 µM, stronger effect = higher value. In short, it runs like this: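 Growth inhibition is read against vehicle-treated controls after compound exposure of the mec2-1 yeast strain, which is defective in DNA damage repair or cell cycle control.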

Assay [3] in a line: NCI Yeast Anticancer Drug Screen. Data for the sgs1 mgt1 strain (AID 161).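 Further: 0% = growth of cultures given vehicle only.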 The settings on record: S. cerevisiae sgs1 mgt1 strain, at 50.0 µM, stronger effect = higher value. Summed up: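 Compounds are added to genetically altered yeast, and growth is compared with cultures given vehicle alone to give percent inhibition.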
Assay [4] can be described thus: NCI Yeast Anticancer Drug Screen. Data for the cln2 rad14 strain (AID 165).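 Further: 0% = growth equal to vehicle treated cultures.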 The settings on record: S. cerevisiae cln2 rad14 strain, at 50.0 µM, stronger effect = higher value. In short, it runs like this:
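Growth inhibition, relative to vehicle-treated controls, is the read-out. The test organism is a yeast strain with defined genetic alterations, cln2 rad14.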

The nature of assay [5]: NCI Yeast Anticancer Drug Screen. Data for the bub3 strain (AID 167). The conditions noted are these: S. cerevisiae bub3 mutant strain, at 50.0 µM, stronger effect = higher value. Summed up:
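Readout: yeast growth inhibition, expressed relative to vehicle-only wells. The test organism is a mutant strain from a panel with lesions in DNA repair or checkpoint genes.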

Assay [6] in a line: NCI Yeast Anticancer Drug Screen. Data for the mlh1 rad18 strain (AID 175). The settings on record: S. cerevisiae mlh1 rad18 strain growth inhibition; at 50.0 µM; stronger effect = higher value. Summed up:
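Cells of a genetically altered yeast strain, deficient in DNA damage repair, were treated with compound. Their growth was then compared with that of vehicle-treated cultures to give inhibition.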

Regarding `COC(N)=O`, the growth inhibition in assay [1] was -15.6%; in assay [2] it was -10.2%; in assay [3] it was -16.9%; in assay [4], -15.9%; in assay [5], -2.6%; in assay [6], -8.3%.

With `C[Se]c1ncnc2c1c(C#N)cn2C1OC(CO)C(O)C1O` (stereo unspecified), the growth inhibition in assay [1] was 0.75%; in assay [2], 14.3%; in assay [3], -3.3%; in assay [4], -13.5%; in assay [5], 1.45%; in assay [6], 2.65%.

Take `Cc1ccc(SCC(CSCCO)OCn2cnc3c2NC(N)=NC32OCCO2)cc1` (stereo unspecified): the growth inhibition was 6.15% in assay [1]; 2.3% in assay [2]; -37.2% in assay [3]; -7.4% in assay [4]; -12.3% in assay [5]; -56.9% in assay [6].

Regarding `CC(=O)C1CCC2C3CCC4CC(O)CCC4(C)C3CCC12C` (stereo unspecified), the growth inhibition in assay [1] was 6.2%; in assay [2], -59%; in assay [3] it was 16.8%; in assay [4] it was 26.8%; in assay [5], 10%; in assay [6], -7.3%.

As to `NC(Cc1cccc(NP(=S)(NCCO)N2CC2)c1)C(=O)O` (stereo unspecified), the growth inhibition is -4.95% in assay [1]; 15.1% in assay [2]; 12.8% in assay [3]; -10.9% in assay [4]; 13.1% in assay [5]; 4.35% in assay [6].

As to `C=Cn1nnnc1N`, the growth inhibition in assay [1] is -3%; in assay [2], 2.05%; in assay [3], -10.3%; in assay [4], 8.6%; in assay [5] it was 14.3%; in assay [6] it was 4.5%.

As for `C[N+]1(C)C2CC(O)CC1C1OC12` (stereo unspecified), the growth inhibition in assay [1] is -4.35%; in assay [2], 5.15%; in assay [3] it was 1.45%; in assay [4], 2.85%; in assay [5], -3.75%; in assay [6], 4.45%.

Regarding `CC(C)(O)OC1COC(C2CS2)C1O` (stereo unspecified), the growth inhibition was 18.1% in assay [1]; 15.6% in assay [2]; 3.95% in assay [3]; 34.8% in assay [4]; 29.6% in assay [5]; -22.4% in assay [6].

On to `CN1CCC2(CC1)COCc1ccccc12`, for which the growth inhibition in assay [1] was -9.4%; in assay [2], -5.55%; in assay [3], -2.7%; in assay [4] it was -19.1%; in assay [5], 11.2%; in assay [6], 4.8%.

For `CC(=O)[O][Hg][c]1cc[c]([Hg])s1`, the growth inhibition in assay [1] was 99.5% (active); in assay [2], 99.3% (active); in assay [3] it was 99.5% (active); in assay [4], 99.3% (active); in assay [5], 99% (active); in assay [6] it was 99.2% (active).

Turning to `CCCCCCNC1C=CCC1` (stereo unspecified), the growth inhibition in assay [1] was -5.75%; in assay [2], -2.55%; in assay [3], -10.9%; in assay [4], -15.6%; in assay [5] it was 5.15%; in assay [6], 4.25%.

Consider `CN(C)c1ccc(NP(=O)(Nc2ccc(N(C)C)cc2)N(CCCl)CCCl)cc1`, for which the growth inhibition is 24.2% in assay [1]; 2.1% in assay [2]; 11% in assay [3]; 5.8% in assay [4]; 12.2% in assay [5]; 7.6% in assay [6].

`O=C(Cc1ccc2c(c1)OCO2)c1cn(C(=O)Cc2ccc3c(c2)OCO3)c2ccccc12`: the growth inhibition in assay [1] was 18.7%; in assay [2] it was 5.9%; in assay [3], 5.4%; in assay [4], 14.8%; in assay [5] it was 0.35%; in assay [6], 26.4%.

In the case of `C=C(C)[C@]12CC(C)C34OC(/C=C\C=C\CCCCCCCCC)(O[C@@H]1[C@@H]3[C@@H]1O[C@]1(CO)[C@@H](O)[C@]1(O)C(=O)C(C)=C[C@@H]41)O2` (stereo partly specified), the growth inhibition is 74.4% (active) in assay [1]; 70% (active) in assay [2]; 84.9% (active) in assay [3]; 73% (active) in assay [4]; 73.1% (active) in assay [5]; 64.2% in assay [6].

On to `CS(=O)(=O)Oc1c(Cl)cc(S(=O)(=O)F)cc1Cl`, for which the growth inhibition in assay [1] is 66.2%; in assay [2] it was 75% (active); in assay [3], 82.8% (active); in assay [4] it was 45.6%; in assay [5], 53.5%; in assay [6], 40.1%.

As to `O=C(O)C1C2c3ccccc3C(c3ccccc32)C1C(=O)NCC1CC1` (stereo unspecified), the growth inhibition in assay [1] was 51.5%; in assay [2] it was 7.55%; in assay [3], 10.4%; in assay [4], 13.6%; in assay [5] it was 21.4%; in assay [6], 24.2%.

`CC12CCC(OC3OC(CO)C(O)C(O)C3O)C=C1CCC1C2CCC2(C)C(c3ccc(=O)oc3)CCC12` (stereo unspecified): the growth inhibition is 62.5% in assay [1]; 60% in assay [2]; 46.3% in assay [3]; 35.2% in assay [4]; 61.2% in assay [5]; 45.6% in assay [6].

Regarding `CCN1CCc2cc(OC)c(OC)cc2C1`, the growth inhibition in assay [1] is 0.15%; in assay [2], 4.7%; in assay [3] it was 6.45%; in assay [4], -25.9%; in assay [5], -0.6%; in assay [6], 3.5%.

Consider `CN1C2CCC1CC(OC(=O)c1cccc(O)c1)C2` (stereo unspecified), for which the growth inhibition in assay [1] was 30.9%; in assay [2], 0.55%; in assay [3] it was 0.9%; in assay [4], 4.95%; in assay [5], 15.9%; in assay [6], 16.4%.

On to `N#Cc1ccc(Cc2ccccn2)cc1Cl`, for which the growth inhibition in assay [1] is -1.55%; in assay [2], -1.55%; in assay [3] it was -8.9%; in assay [4] it was 2.1%; in assay [5], -18.9%; in assay [6] it was 4.25%.

Regarding `Cc1ccnc(NN=O)c1`, the growth inhibition was -2.35% in assay [1]; -18.8% in assay [2]; -6.75% in assay [3]; -1.05% in assay [4]; -17.1% in assay [5]; 2.25% in assay [6].
